Assay results as given in the supplement of paper PMC6555819.

System: PPARg:RXRa 270nM:90nM, anti-RXR (NR concentration 270 nM, RXRa partner concentration 90 nM)
Assay: PBM binding z-score (relative to random genomic background probes); higher = stronger binding; sequences stand for … in GC…GCGATTGACAGCGTAGAATGAAGG
Summary of the method: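 Ligand-free nuclear receptor dimers were bound for 1 h to custom Agilent 4×180K protein-binding microarrays. Detection used antibodies against each partner (one per run). Binding z-scores rest on regression-normalized fluorescence, with random background probes as the reference.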

Sequence | PBM binding z-score
TAGCTTAGGTCATGGGCCAGTATACCACGCGAAC | 3.21
ACAGACAGGTGATGAAGGTAACTCGGGCTATCAT | -0.0859
GCTGCTAGGTCAGGTTGGTCACCTAACGGGTACG | 1.15
ATCTCTAGGTAACAAGTCCAGTGAAAGAGAGGAC | 1.71
CCTTACGGGTCACTCCAGGGTATAGCATCGGAGT | 3.68
TCTGCAAGGTCAACGATGGTCAGCTAATCTGCTA | 4.95
CCGAGTAGGTTATTGGGCATTCAGGCAACGGTGA | 2.31
TCATGTAGGTAAATGCTAGGTGAAAGTCCGATCT | 2.1
ACTTACGGGTCAACGAGGTTATAGTACGCGTATA | 5.72
TAGCCTAGGTCATTGGGCCAGTATTGTACGCATC | 3.33
GCTTACGGGTCAAAGGTTATAGCTTGAATAGAAT | 9.06
CCGACTGGGGCATGAGGTTACCATAAGCCAGCCC | 2.41
TCGAGTACGTTAGGGGCATTCAGAATGGCGTCGA | 0.205
TCTTGTAGATCTAAGGTTAAGAAAGCCGAAGCCT | 3.71
CCGAGTAGGTTATAGGGCATTCAGGCAACGGTGA | 6.43
GTGACTGGGGCATCAGCAGGTTACCATAACTTAA | 1.89
CCTTACGGGTCACTACAGGTTATAGCATCGGAGT | 3.84
AGAATGAGGTTGTTAAGATCAGGGAATTGCGGTC | 0.206
ACTAGCCGGCCAAGGGTCACTCAAGATTAGTCCG | 5.62
CAAACTAGGTCAAGGTCACAGTCGGTTTGTGCCA | 8.18
AGAATGAGGTTATACGGAGATCAGGGAAGAAAGT | 2.04
CTCGAAAGGTTGGTTGAGGTGAGTATACGGATAA | 0.107
